High-throughput results: PubChem BioAssay, National Center for Advancing Translational Sciences (NCATS)
Many of the other results were omitted from the sample, so hits are more common in it than they were.
Methyltransferases: Primary Screen for Target Class Profiling of Small Molecule Inhibitors of Methyltransferases | 3.9% of 25,000 active | calls only at 40 µM | AID 1745853, 2022 | purified enzyme, MTase-Glo SAH luminescence; hits give low values; call rule not given here
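Each enzyme was reacted with SAM and its substrate, with compounds tested once at 40 uM; SAH formed was read by MTase-Glo luminescence.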
MTase-Glo ctr: Counterscreen for Target Class Profiling of Small Molecule Inhibitors of Methyltransferases. shares compounds with Methyltransferases. MTase-Glo coupled enzymes, SAH conversion luminescence, no MTase. Potency, µM (series often up to 57.3 µM), inactives show at the highest dose activity change, negative = inhibition, hits mostly inhibitors. 6% of 180 active. AID 1745851, 2022; active means well fitted inhibition curve with a large enough effect; further: potency means the concentration at half of the fitted maximal effect
Numbers without * were called inactive; i = inactive; ? = inconclusive; + = active, no number; [ ] = another dose, or the depositor's remark. On the % scale 0 is the no-effect control and ±100 the full control effect.

SMILES	Methyltransferases	others
CC1(C(=O)NCc2ccccc2)Cn2c(ccc2-c2ccco2)C(=O)N1c1ccc(Cl)cc1 (configuration not stated)	i
COc1ccc(OCc2cc(C(=O)NC(CO)C(C)C)no2)c2ccccc12 (configuration not stated)	+	MTase-Glo ctr=2%
COc1cccc(C(=O)N2CCN(C(=O)COc3cccc(C)c3)CC2)c1OC	i
Cn1c(=O)n(C)c2cc(S(=O)(=O)N3CCc4ccccc4C3)ccc21	i
CN(CCc1nc2ccc(Cl)cc2[nH]1)c1cc(C2CC(O)C2)nc(N)n1 (configuration not stated)	+	MTase-Glo ctr=-4%
COc1ccc(/C=C/C(=O)O[C@@H]2[C@@H](O)[C@@H](O)[C@H](O[C@H]3[C@@H]4C=CO[C@@H](O[C@@H]5O[C@H](CO)[C@@H](O)[C@H](O)[C@H]5O)[C@@H]4[C@@]4(CO)O[C@@H]34)O[C@H]2C)cc1	i
O=C(CCc1nnc2n(Cc3ccccc3)c(=O)c3ccccc3n12)NCCN1CCCC1	i
COC(=O)c1cc2n(n1)CC(C)(C(=O)NC1CCCCCC1)N(Cc1cccc(OC)c1OC)C2=O (configuration not stated)	i
CCC(C)NC(=O)c1ccc2c(=O)n(C(C)C)c3nn(CC(=O)NC(C)(C)C)c(=O)n3c2c1 (configuration not stated)	i
CCOc1ccc(CN2C(=O)c3cc4occc4n3CC2(C)C(=O)NC2CCCC(C)C2C)cc1 (configuration not stated)	i
COc1ccc(-c2cc(-c3cnn(C)c3)cn3cncc23)cn1	+	MTase-Glo ctr=?
O=C(CCn1ccc2cc(S(=O)(=O)N3CCCCC3)ccc21)NCc1cccc(F)c1	i
COc1cc(CO)cc(OC)c1O[C@@H]1O[C@H](CO)[C@@H](O)[C@H](O)[C@H]1O	i
Cc1ccccc1CNC(=O)c1cc2n(n1)CC(C)(C(=O)NC1CCCC1)N(C)C2=O (configuration not stated)	i
CN1C(=O)c2cc(C(=O)NCCCN3CCc4ccccc4C3)nn2CC1(C)C(=O)NCc1ccccc1 (configuration not stated)	i
CC(=O)c1c(C)c2cnc(Nc3ccc(N4CCNCC4)cn3)nc2n(C2CCCC2)c1=O	i
